The values below come from ChEMBL document CHEMBL1201862, “PubChem BioAssay data set” (2004).

The structures appear in SMILES notation. Screen size: about 400,000 compounds; about 2,100 (0.53%) were called active. Another 14% or so got no clear call; they are omitted. The rule behind the calls is not given here. This excerpt belongs to a sample that is enriched for actives.

Chain of Ataxin-2 (Homo sapiens) (Q99700 whole entry): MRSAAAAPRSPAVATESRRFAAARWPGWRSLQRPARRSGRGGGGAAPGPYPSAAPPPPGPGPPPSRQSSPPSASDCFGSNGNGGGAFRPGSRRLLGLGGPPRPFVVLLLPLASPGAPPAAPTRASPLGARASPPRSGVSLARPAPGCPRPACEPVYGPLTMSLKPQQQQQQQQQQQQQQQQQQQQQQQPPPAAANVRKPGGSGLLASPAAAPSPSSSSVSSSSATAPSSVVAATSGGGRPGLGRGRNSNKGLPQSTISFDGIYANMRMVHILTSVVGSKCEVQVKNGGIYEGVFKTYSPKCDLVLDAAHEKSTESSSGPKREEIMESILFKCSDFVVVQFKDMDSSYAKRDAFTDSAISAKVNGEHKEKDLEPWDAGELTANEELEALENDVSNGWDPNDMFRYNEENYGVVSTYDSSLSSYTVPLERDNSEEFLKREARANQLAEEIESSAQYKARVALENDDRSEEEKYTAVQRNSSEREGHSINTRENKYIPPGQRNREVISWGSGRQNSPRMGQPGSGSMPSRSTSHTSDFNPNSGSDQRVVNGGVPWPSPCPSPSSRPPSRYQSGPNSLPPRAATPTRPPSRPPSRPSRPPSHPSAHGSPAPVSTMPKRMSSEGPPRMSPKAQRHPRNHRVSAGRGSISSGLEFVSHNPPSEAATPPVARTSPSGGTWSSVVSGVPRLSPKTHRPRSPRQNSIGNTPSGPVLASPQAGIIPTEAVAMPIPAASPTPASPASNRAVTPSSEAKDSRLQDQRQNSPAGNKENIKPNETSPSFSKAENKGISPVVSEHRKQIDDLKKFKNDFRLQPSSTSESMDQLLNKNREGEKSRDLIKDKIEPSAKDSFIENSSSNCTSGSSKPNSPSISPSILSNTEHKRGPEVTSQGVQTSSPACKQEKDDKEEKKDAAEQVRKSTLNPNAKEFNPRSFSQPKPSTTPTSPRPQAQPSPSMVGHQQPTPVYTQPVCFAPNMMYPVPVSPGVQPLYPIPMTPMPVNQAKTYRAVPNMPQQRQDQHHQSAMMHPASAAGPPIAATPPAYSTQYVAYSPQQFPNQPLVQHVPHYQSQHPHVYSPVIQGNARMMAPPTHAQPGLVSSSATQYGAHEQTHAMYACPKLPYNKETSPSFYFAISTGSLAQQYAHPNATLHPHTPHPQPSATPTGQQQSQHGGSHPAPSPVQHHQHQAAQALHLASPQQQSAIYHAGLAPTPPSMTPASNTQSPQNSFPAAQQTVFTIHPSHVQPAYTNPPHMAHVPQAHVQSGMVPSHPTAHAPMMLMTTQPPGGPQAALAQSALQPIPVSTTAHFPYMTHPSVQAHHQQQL

This assay concerns the target Ataxin-2 (Homo sapiens) (UniProt Q99700). The experiment in a line: qHTS for Inhibitors of ATXN expression. It is filed as functional.
As for `O=[N+]([O-])c1ccc(Sc2ccncn2)c([N+](=O)[O-])c1`, the Potency is 8.91 µM (active).

With `O=C(Cc1ccccc1F)Nc1ccccc1-c1ccccc1`, the Potency result was “inactive”.

With `O=C(CCc1ccccc1)NC(NC(=S)Nc1ccc(Cl)cc1)C(Cl)(Cl)Cl` (configuration not stated), the Potency was 39.8 µM (active).

As for `CC(=O)N1N=C2c3ccccc3CCC2C1c1ccc(F)cc1` (configuration not stated), the Potency result is “inactive”.

With `Cc1cc(C(=O)CCl)c(C)n1CC1COc2ccccc2O1` (configuration not stated), the Potency is 26.7 µM (active).

Turning to `N#Cc1c(Cl)nc(-c2ccncc2)nc1-c1ccccc1`, the Potency entry is “inactive”.

As to `COc1cccc(C(=O)NC2CCN(CC(=O)NCc3ccccc3F)CC2)c1`, the Potency entry was “inactive”.

For the compound `Cc1ccc(C)c(NC(=O)CCNS(=O)(=O)c2ccc3nc(O)oc3c2)c1`, the Potency entry is “inactive”.

In the case of `CCCCc1c(-c2ccc(Cl)cc2)ncn1CCc1ccccc1OC`, the Potency was 39.8 µM (active).

Regarding `CCN(Cc1ccc(OC)c(F)c1)C(=O)/C=C/c1ccc(S(=O)(=O)N2CCOCC2)cc1`, the Potency result is “inactive”.

`Nc1c(C(=O)c2ccccc2)sc(Nc2ccc(Cl)c(Cl)c2)c1C(=O)Nc1ccccc1`: the Potency was 28.2 µM (active).

On to `CC1CCN(c2ccc3c(c2)S(=O)(=O)c2cc(C(=O)O)ccc2C3=O)CC1`, for which the Potency result was “inactive”.

Turning to `CC1=C(C(=O)c2ccccc2)C(c2ccc(O)cc2)NC(S)=N1` (configuration not stated), the Potency entry was “inactive”.

Turning to `Clc1ccc(C2=CC(c3ccco3)n3ncnc3N2)cc1` (configuration not stated), the Potency result was “inactive”.

In the case of `O=C(O)c1ccc(Cn2cc(/C=C\[N+](=O)[O-])c3ccccc32)o1`, the Potency entry is “inactive”.

For `COc1cc(CCN=Cc2cc(Cl)cc(Cl)c2O)c([N+](=O)[O-])cc1OC`, the Potency entry was “inactive”.

Consider `CCn1nc(NC(C)=O)c2cc3ccc(C)cc3nc21`, for which the Potency entry is “inactive”.

Take `CCN(CC)C(=O)c1cccc(-c2csc(C(C)(O)c3ccc(OC)cc3)n2)c1` (configuration not stated): the Potency is 15.8 µM (active).

With `O=C(c1ccccc1)C(CCC(CN1CCOCC1)C(=O)c1ccccc1)CN1CCOCC1` (configuration not stated), the Potency is 14.1 µM (active).

In the case of `COc1ccc(-c2coc3cc4oc(=O)c5ccccc5c4cc23)cc1F`, the Potency is 8.91 µM (active).

As for `O=C(Nc1cccc(-c2cn3ccccc3n2)c1)c1cc2ccccc2oc1=O`, the Potency is 22.4 µM (active).

With `N=c1oc2cc(O)ccc2cc1C(=O)Nc1nc2ccccc2s1`, the Potency entry is “inactive”.

For `COc1ccccc1NC(=O)c1ccc(-n2ccnc2)c([N+](=O)[O-])c1`, the Potency result was “inactive”.

`CN(C(=O)CN1C(=O)c2cccc(N)c2C1=O)C1CCCCC1`: the Potency entry is “inactive”.

As for `CC(=O)/N=c1\c(C#N)cc2c(=O)n3cccc(C)c3nc2n1CCCOC(C)C`, the Potency result is “inactive”.

For `O=C(c1nnsc1[S+]([O-])c1ccc(Cl)cc1)N1CCOCC1` (configuration not stated), the Potency was 20 µM (active).

Consider `CCc1cccc2cc3c(N)c(C(=O)Nc4ccc(S(=O)(=O)N5CCCC5)cc4)sc3nc12`, for which the Potency result was “inactive”.

Take `O=C(CN(C(=O)CNC(=O)c1cccs1)c1ccccc1)NC1CCCCC1`: the Potency entry is “inactive”.

Turning to `Clc1ccc2oc(-c3ccccc3)cc(=NCCCN3CCOCC3)c2c1`, the Potency result is “inactive”.

For the compound `O=C(CCS(=O)(=O)c1ccccc1)N(CCCN1CCOCC1)c1nc2ccc(F)cc2s1`, the Potency is 25.1 µM (active).

For the compound `CCN(Cc1ccc(NC(C)=O)cc1)CC1CCCN(CCc2cccc(F)c2)C1` (configuration not stated), the Potency entry was “inactive”.

Take `COc1ccc(CCNC(=O)c2ccc(-c3cccc([N+](=O)[O-])c3)o2)cc1OC`: the Potency result was “inactive”.

In the case of `OCc1ccc(N=Nc2ccccc2)cc1`, the Potency entry is “inactive”.

With `CN1CCN(c2ccc([N+](=O)[O-])c(-n3nc(-c4ccccc4)c4ccccc4c3=O)c2)CC1`, the Potency was 35.5 µM (active).

On to `CCc1cc2c(CN3CCN(CCO)CC3)cc(=O)oc2cc1O`, for which the Potency result was “inactive”.

In the case of `CC(=O)N1c2ccc(S(=O)(=O)NCCC(=O)Nc3ccc(Cl)cc3)cc2CC1C` (configuration not stated), the Potency entry is “inactive”.

In the case of `CCn1nc([N+](=O)[O-])c(C(C#N)c2nc3cc(C(F)(F)F)ccc3s2)c(Cl)c1=O` (configuration not stated), the Potency was 28.2 µM (active).

For `OC(CN1C2=NCCCN2c2ccccc21)c1ccc2c(c1)OCO2` (configuration not stated), the Potency entry was “inactive”.

`COc1ccc(-c2nc3ncccn3c2Nc2ccccc2)cc1`: the Potency entry was “inactive”.

As to `CCOc1ccc(NC(=O)CN2CCN(CC(=O)Nc3ccccc3OC)CC2)cc1`, the Potency result is “inactive”.

For `CN1C(=O)/C(=N\C2CCCCC2)c2c3ccccc3c(O)c3cccc1c23`, the Potency result was “inactive”.

For the compound `Cc1cc(C)n(-c2nnc(Cl)c3ccccc23)n1`, the Potency is 39.8 µM (active).

Regarding `C[C@H](NC(=O)c1ccc(Cl)cc1)C(=O)OCn1nnc2ccccc2c1=O`, the Potency is 8.91 µM (active).

In the case of `NC(=S)N/N=C/c1c[nH]c2ccc(OCc3ccccc3)cc12`, the Potency was 12.6 µM (active).

For `Cc1ccc(-c2ccc(/C=C3\SC(N4CCOCC4)=NC3=O)o2)cc1`, the Potency entry is “inactive”.

Turning to `COc1ccc(NC(=O)c2cc3c(=O)n(C)c4ccccc4c3s2)cc1OC`, the Potency result was “inactive”.

Regarding `Cc1ccc(-c2ccc(S(=O)(=O)Nc3cccnc3)cc2)cc1`, the Potency entry was “inactive”.

In the case of `OCCCNc1nc(-c2ccccc2)c2cc(Cl)ccc2n1`, the Potency result is “inactive”.

As to `Nc1c(C(=O)Nc2ccc(Br)cc2)sc2nc(-c3ccco3)ccc12`, the Potency entry is “inactive”.

In the case of `CCN(CC)c1ccc2c(C)c(Cl)c(=O)oc2c1`, the Potency entry is “inactive”.

As for `CC1CCN(c2nnc(-c3ccccc3)c3ccccc23)CC1`, the Potency entry was “inactive”.

For `NC(=O)c1cc(N2C(=O)C=CC2=O)ccc1Cl`, the Potency is 35.5 µM (active).

On to `Cc1cccn2c(=O)c3cc(C(=O)NC4CCCC4)c(=N)n(C4CCCC4)c3nc12`, for which the Potency entry was “inactive”.

For `COCCOC(=O)c1c(N)n(CCCN2CCOCC2)c2nc3ccccc3nc12`, the Potency entry is “inactive”.

`COCCNc1nc(NCCOc2ccccc2)c2sc(-c3ccccc3)cc2n1`: the Potency is 25.1 µM (active).

Take `CC1CC(NC(=O)c2cc3c(=O)n4ccccc4nc3n2C)CC(C)(C)C1` (configuration not stated): the Potency result is “inactive”.

As for `CCN(CC)c1ccc(-c2nc3cnccn3c2NC2CCCC2)cc1`, the Potency entry was “inactive”.

`CN1CCc2c(sc3c2C(=O)NC(c2ccc(-c4ccc(Cl)cc4)o2)N3)C1` (configuration not stated): the Potency result is “inactive”.

As for `Cc1c2c(n3c(nc4ccccc43)c1C#N)N(CCCN(C)C)CC2`, the Potency result is “inactive”.

As for `COc1cccc(CN(C)Cc2cc(=O)oc3cc(O)c(Cl)cc23)c1`, the Potency result is “inactive”.

Turning to `Cc1c(O)ccc2c(CC(=O)N[C@@H](Cc3ccc(O)cc3)C(=O)O)cc(=O)oc12`, the Potency result was “inactive”.

Consider `CN(CC(=O)Nc1ccccc1Cl)C1CCS(=O)(=O)C1` (configuration not stated), for which the Potency entry is “inactive”.

In the case of `O=C(/C=C/c1cccnc1)c1cccc(O)c1`, the Potency was 26.7 µM (active).

In the case of `COCCCn1c(=N)c(C(=O)NC2CCCCC2)cc2c(=O)n3cc(C)ccc3nc21`, the Potency entry was “inactive”.

In the case of `Nc1ccc2nc(-c3ccccc3)c(-c3ccccc3)nc2c1`, the Potency entry was “inactive”.

Regarding `O=C(O)CN1C(=O)C2C3CCC(C3)C2C1=O` (configuration not stated), the Potency result was “inactive”.

On to `CN(/N=C/c1ccc(O)cc1O)c1nc(-c2ccccc2)cc(-c2ccccc2)n1`, for which the Potency was 25.1 µM (active).
